About 2,000 (36%) of roughly 5,500 compounds were called active. Inconclusive results (about 18%) are left out. Rule as the data show it: active = normalized growth mostly below about 0.91 (no sharp cut-off); inconclusive = no clear call, values can overlap the other calls; inactive = mostly above about 0.92. The list shows a part of the results.
Assay: chemical genetic growth profiling, strain panel (AID 1159580);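 also: tested at 20 µM; growth read once vehicle control cultures reached saturation at 30 °C; 1 = growth at the plate median or of vehicle wells; lower values mean less growth of the strain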
Settings: growth OD

Measured: normalized growth

O=c1c(O)c(-c2ccccc2)oc2cc(O)ccc12
active: S. cerevisiae deletion strains, locus YKL085W, strain MDH1 (second series), active compounds read low 0.911 | S. cerevisiae deletion strains, locus YKL085W, strain MDH1, active compounds read low 0.911 | S. cerevisiae deletion strains, locus YKL160W, strain elf1, active compounds read low 0.772 | S. cerevisiae deletion strains, locus YKL190W, strain CNB1, active compounds read low 0.4 | S. cerevisiae deletion strains, locus YKR001C, strain vps1, active compounds read low 0.708 | S. cerevisiae deletion strains, locus YKR026C, strain gcn3, active compounds read low 0.879 | S. cerevisiae deletion strains, locus YKR091W, strain srl3, active compounds read low 0.834 | S. cerevisiae deletion strains, locus YLL001W, strain dnm1, active compounds read low 0.827 | S. cerevisiae deletion strains, locus YLL026W, active compounds read low 0.558 | S. cerevisiae deletion strains, locus YLL041C, strain sdh2, active compounds read low 0.85 | S. cerevisiae deletion strains, locus YLR027C, strain aat2, active compounds read low 0.701 | S. cerevisiae deletion strains, locus YLR039C, strain RIC1, active compounds read low 0.236 | S. cerevisiae deletion strains, locus YLR058C, strain SHM2, active compounds read low 0.514 | S. cerevisiae deletion strains, locus YLR221C, strain rsa3, active compounds read low 0.759 | S. cerevisiae deletion strains, locus YLR258W, strain gsy2, active compounds read low 0.699 | S. cerevisiae deletion strains, locus YLR262C, strain YPT6 (second series), active compounds read low 0.341 | S. cerevisiae deletion strains, locus YLR262C, strain YPT6, active compounds read low 0.263 | S. cerevisiae deletion strains, locus YLR268W, strain sec22, active compounds read low 0.62 | S. cerevisiae deletion strains, locus YLR320W, strain mms22, active compounds read low 0.674 | S. cerevisiae deletion strains, locus YLR330W, strain CHS5, active compounds read low 0.663 | S. cerevisiae deletion strains, locus YLR342W, strain FKS1 (second series), active compounds read low 0.51 | S. cerevisiae deletion strains, locus YLR342W, strain FKS1, active compounds read low 0.765 | S. cerevisiae deletion strains, locus YLR357W, strain rsc2, active compounds read low 0.717 | S. cerevisiae deletion strains, locus YLR370C, strain arc18, active compounds read low 0.738 | S. cerevisiae deletion strains, locus YLR371W, strain rom2, active compounds read low 0.636 | S. cerevisiae deletion strains, locus YLR384C, strain iki3, active compounds read low 0.906 | S. cerevisiae deletion strains, locus YLR418C, strain cdc73, active compounds read low 0.357 | S. cerevisiae deletion strains, locus YML016C, strain PPZ1, active compounds read low 0.455 | S. cerevisiae deletion strains, locus YML032C, strain rad52, active compounds read low 0.872 | S. cerevisiae deletion strains, locus YML120C, strain ndi1, active compounds read low 0.887 | S. cerevisiae deletion strains, locus YML124C, strain tub3, active compounds read low 0.827 | S. cerevisiae deletion strains, locus YMR058W, strain fet3, active compounds read low 0.104 | S. cerevisiae deletion strains, locus YMR078C, strain ctf18, active compounds read low 0.909 | S. cerevisiae deletion strains, locus YMR129W, active compounds read low 0.838 | S. cerevisiae deletion strains, locus YMR205C, strain PFK2, active compounds read low 0.639 | S. cerevisiae deletion strains, locus YMR223W, strain ubp8, active compounds read low 0.685 | S. cerevisiae deletion strains, locus YMR231W, strain pep5, active compounds read low 0.336 | S. cerevisiae deletion strains, locus YMR307W, strain GAS1, active compounds read low 0.328 | S. cerevisiae deletion strains, locus YNL067W, strain RPL9B, active compounds read low 0.496 | S. cerevisiae deletion strains, locus YNL071W, strain lat1, active compounds read low 0.709 | S. cerevisiae deletion strains, locus YNL128W, strain TEP1, active compounds read low 0.319 | S. cerevisiae deletion strains, locus YNL153C, strain GIM3, active compounds read low 0.577 | S. cerevisiae deletion strains, locus YNL209W, strain ssb2, active compounds read low 0.335 | S. cerevisiae deletion strains, locus YNL233W, strain BNI4, active compounds read low 0.479 | S. cerevisiae deletion strains, locus YNL248C, strain rpa49, active compounds read low 0.859 | S. cerevisiae deletion strains, locus YNL271C, strain bni1, active compounds read low 0.858 | S. cerevisiae deletion strains, locus YNL307C, strain MCK1, active compounds read low 0.745 | S. cerevisiae deletion strains, locus YNL322C, strain KRE1, active compounds read low 0.415 | S. cerevisiae deletion strains, locus YNR049C, strain mso1, active compounds read low 0.895 | S. cerevisiae deletion strains, locus YNR052C, strain pop2, active compounds read low 0.713 | S. cerevisiae deletion strains, locus YOL006C, strain TOP1, active compounds read low 0.167 | S. cerevisiae deletion strains, locus YOL147C, strain pex11, active compounds read low 0.914 | S. cerevisiae deletion strains, locus YOR001W, strain rrp6, active compounds read low 0.873 | S. cerevisiae deletion strains, locus YOR061W, strain CKA2, active compounds read low 0.682 | S. cerevisiae deletion strains, locus YOR069W, strain VPS5, active compounds read low 0.614 | S. cerevisiae deletion strains, locus YOR070C, strain gyp1, active compounds read low 0.739 | S. cerevisiae deletion strains, locus YOR080W, strain dia2, active compounds read low 0.777 | S. cerevisiae deletion strains, locus YOR083W, strain WHI5, active compounds read low 0.695 | S. cerevisiae deletion strains, locus YOR106W, strain vam3, active compounds read low 0.27 | S. cerevisiae deletion strains, locus YOR136W, strain idh2, active compounds read low 0.909 | S. cerevisiae deletion strains, locus YOR184W, strain ser1, active compounds read low 0.5 | S. cerevisiae deletion strains, locus YOR265W, strain rbl2, active compounds read low 0.71 | S. cerevisiae deletion strains, locus YOR270C, strain vph1, active compounds read low 0.306 | S. cerevisiae deletion strains, locus YOR290C, strain snf2, active compounds read low 0.754 | S. cerevisiae deletion strains, locus YOR316C, strain cot1, active compounds read low 0.903 | S. cerevisiae deletion strains, locus YPL051W, strain arl3, active compounds read low 0.439 | S. cerevisiae deletion strains, locus YPL055C, strain LGE1, active compounds read low 0.363 | S. cerevisiae deletion strains, locus YPL078C, strain atp4, active compounds read low 0.845 | S. cerevisiae deletion strains, locus YPL106C, strain sse1, active compounds read low 0.65 | S. cerevisiae deletion strains, locus YPL240C, strain hsp82, active compounds read low 0.81 | S. cerevisiae deletion strains, locus YPL241C, strain CIN2, active compounds read low 0.719 | S. cerevisiae deletion strains, locus YPR119W, strain clb2, active compounds read low 0.931 | S. cerevisiae deletion strains, locus YPR163C, strain tif3, active compounds read low 0.844 | S. cerevisiae deletion strains, locus YPR167C, strain met16, active compounds read low 0.734 | S. cerevisiae deletion strains, strain wtn01, active compounds read low 0.751 | S. cerevisiae strains, strain wild type, active compounds read low 0.246
inactive: S. cerevisiae deletion strains, locus YKL009W, strain mrt4, active compounds read low 0.932 | S. cerevisiae deletion strains, locus YKL068W, active compounds read low 0.948 | S. cerevisiae deletion strains, locus YLR102C, strain apc9, active compounds read low 0.935 | S. cerevisiae deletion strains, locus YLR113W, strain HOG1, active compounds read low 1 | S. cerevisiae deletion strains, locus YMR125W, strain sto1, active compounds read low 0.929 | S. cerevisiae deletion strains, locus YNL183C, strain NPR1, active compounds read low 0.98 | S. cerevisiae deletion strains, locus YNL250W, strain rad50, active compounds read low 0.927 | S. cerevisiae deletion strains, locus YNL298W, strain CLA4, active compounds read low 0.914 | S. cerevisiae deletion strains, locus YNL322C, strain KRE1 (second series), active compounds read low 0.971 | S. cerevisiae deletion strains, locus YOL012C, strain htz1 0.446 | S. cerevisiae deletion strains, locus YOR144C, strain elg1, active compounds read low 0.94 | S. cerevisiae deletion strains, locus YOR231W, strain MKK1, active compounds read low 1.03 | S. cerevisiae deletion strains, locus YPL256C, strain CLN2, active compounds read low 1.06 | S. cerevisiae deletion strains, locus YPR141C, strain kar3, active compounds read low 0.942
